Only some compounds are listed: those with a hit (about 7.9% of all), similar ones and a draw of the others.
LASV entry inh: qHTS for Inhibitors of binding or entry into cells for Lassa Virus. 300,000 tested, 1.2% active. Potency, µM (highest dose often 37.9 µM), for the others: at the top dose activity change, negative = inhibition, most hits filed as inhibitors. Lassa virus pseudotype entry inhibition, cell reporter. AID 540256, 2011; calls by dose curve; tested in HEK293 cells; further: potency means the concentration at half of the fitted maximal effect; nearly all actives have a fitted effect of over 50% in size
MARV entry inh: qHTS for inhibitors of binding or entry into cells for Marburg Virus; Marburg virus pseudotyped entry inhibition, cell reporter; AID 540276, 2011; 300,000 tested, 1.8% active; Potency, µM (highest dose often 37.8 µM), inactives show top-dose activity change, negative = inhibition, hits mostly inhibitors; calls by dose curve; tested in HEK293 cells; further: potency means the concentration at half of the fitted maximal effect
HCV inhibitor: qHTS Assay for Inhibitors of Hepatitis C Virus (HCV); 340,000 tested, 3.4% active; Potency, µM (series often up to 41.8 µM), without a hit: at the top dose activity change, negative = inhibition, actives largely listed as inhibitors; Huh7.5.1 HCVcc-Cre infection, luciferase reporter, 44 h; active means well fitted inhibition curve with a large enough effect; inconclusive means small, poorly fitted or top-dose-only effect, or another doubt; inactive means no such curve, though single readings can be large or run the other way; further: potency means the concentration at half of the fitted maximal effect
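A cell-based infection assay in which seeded cells (1,000 per well) receive test compound after 4 h, are inoculated with HCVcc-Cre at approximately 0.5 moi, and are incubated 44 h before luminescence detection.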
FMDV antiviral: High Throughput Screening for Foot and Mouth Disease Virus Antivirals | FMDV antiviral cell-based qHTS | 410,000 tested, 1.2% active | Potency, µM (titrated, usually from 57.9 µM), for the others: at the highest dose activity change, negative = inhibition, actives largely listed as inhibitors | AID 1159524, 2015; calls by dose curve; tested in HEK293T cells; further: read-out not given here; potency means the concentration at half of the fitted maximal effect; nearly all actives have a fitted effect of over 45% in size
HCMV antiviral: qHTS Assay for inhibitors of the human cytomegalovirus (HCMV). HFF cells, HCMV-luciferase reporter, 72 h; active compounds read low. 410,000 tested, 4.5% active. activity change, negative = inhibition, % at 57.5 µM; in the data active means activity change below about -60%; inconclusive means no clear call, values can overlap the other calls; inactive means above about -39%
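Cell-based, HFFs, 1000 cells/well, 16 h 37C; cpds in DMSO + HCMV-luc, MOI 1 PFU/cell; 72 h 37C; OneGlo luminescence after 5 min RT; norm. to buffer vs Salinomycin 10uM.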
The depositor's hits bear a star; [ ] = dose if it differs, or a comment. On the % scale 0 is the no-effect control and ±100 the full control effect.

Results for O=c1cc(-c2ccncc2)oc2c1ccc1ccccc12 ?
LASV entry inh: 0%; MARV entry inh: inconclusive; HCV inhibitor: inconclusive; FMDV antiviral: -27%; HCMV antiviral: -79*

Results for O=C(O)CSc1ncnc2nc[nH]c12 ?
LASV entry inh: -3%; MARV entry inh: 0%; HCV inhibitor: 16%; FMDV antiviral: 8%; HCMV antiviral: -2

What do the screens show for `CCOC(=O)c1cc(-c2ccccc2)n(CCCC(=O)Nc2ccc(CC)cc2)c1C`?
LASV entry inh: -7%[46.1 µM]; FMDV antiviral: inconclusive; HCMV antiviral: inconclusive

Results for CNC(=S)NNC(=O)c1ccccc1Br ?
LASV entry inh: inconclusive; MARV entry inh: inconclusive; HCV inhibitor: 16%; FMDV antiviral: 5%; HCMV antiviral: 15

Results for CCCN(CC(=O)Nc1ccccc1C)C(=O)/C=C/c1ccc(S(=O)(=O)N2CCCCCC2)cc1 ?
LASV entry inh: -24%; MARV entry inh: 11µM*; HCV inhibitor: inconclusive; FMDV antiviral: 0%; HCMV antiviral: -32

What do the screens show for `CCOc1ncccc1C(=O)NCCc1c[nH]c2ccccc12`?
LASV entry inh: 14%; MARV entry inh: 15%[46.1 µM]; HCV inhibitor: -2%; FMDV antiviral: 3%; HCMV antiviral: -66*

What do the screens show for `COc1c2ccccc2c(OC)c2ccccc12`?
LASV entry inh: 15%[46.1 µM]; MARV entry inh: 4%[46.1 µM]; HCV inhibitor: 0%; FMDV antiviral: 26%; HCMV antiviral: -64*

How did CC(C)c1oc(=O)cc2c1[C@@H](O)[C@H]1OC(=O)[C@@]3(C)C[C@@H](O)[C@@H](O)[C@@]2(C)C13 (some centres undefined) do in these assays?
LASV entry inh: 6.5µM*; MARV entry inh: 3.3µM*; HCV inhibitor: inconclusive; FMDV antiviral: inconclusive; HCMV antiviral: -98*

Results for Cc1cc(/C=C2/SC(=S)N(c3cccc(Cl)c3)C2=O)c(C)n1-c1cccnc1 ?
LASV entry inh: inconclusive; MARV entry inh: inconclusive; HCV inhibitor: 2.2µM*; FMDV antiviral: inconclusive; HCMV antiviral: -93*

What do the screens show for `CC(C)Cc1nc2oc3c(NCCCN4CCOCC4)ncnc3c2c2c1CCC2`?
LASV entry inh: inconclusive; MARV entry inh: inconclusive; HCV inhibitor: 10µM*; FMDV antiviral: -3%; HCMV antiviral: inconclusive

How did COc1ccc(/C=C/C(=O)c2c(O)n(CCC3=CCCCC3)c(=O)[nH]c2=O)cc1 do in these assays?
LASV entry inh: inconclusive; MARV entry inh: inconclusive; HCV inhibitor: 4%; FMDV antiviral: 35µM*; HCMV antiviral: -39

What do the screens show for `O=[N+]([O-])c1cc2c(ccc3occc32)o1`?
HCMV antiviral: -73*

Results for Cc1nc2nncn2c(Nc2ccccc2)c1C ?
LASV entry inh: -5%[46.1 µM]; MARV entry inh: inconclusive; FMDV antiviral: inconclusive; HCMV antiviral: -17

Results for CCOC(=O)C1=C(c2ccccc2)NC(SCC(=O)Nc2ccc(C)cc2)=C(C#N)C1c1ccco1 (centres undefined) ?
LASV entry inh: -24%; MARV entry inh: inconclusive; HCV inhibitor: inconclusive; FMDV antiviral: -21%; HCMV antiviral: -1

How did O=c1c(Cl)cc(Cl)nn1-c1ccccc1 do in these assays?
LASV entry inh: inconclusive; MARV entry inh: 16µM*; HCV inhibitor: inconclusive; FMDV antiviral: 35µM*; HCMV antiviral: -66*

What do the screens show for `COc1cc(OC)c(NC(=O)c2c(C)oc3nc(C)nc(N4CCOCC4)c23)cc1Cl`?
LASV entry inh: inconclusive; FMDV antiviral: 10%; HCMV antiviral: -34

Results for COCCN=C1N[C@@H](c2cccc(C(F)(F)F)c2)C(C(=O)OC)=C(C)N1Cc1ccccc1 ?
HCV inhibitor: 39%; FMDV antiviral: -24%; HCMV antiviral: -6

How did CCOC(=S)SCC(=O)N1CCc2cc(OC)ccc2C1C1C(=O)CCCC1=O (centres undefined) do in these assays?
HCV inhibitor: 21%; FMDV antiviral: -16%; HCMV antiviral: -2

Results for COc1ccc(N(C(=O)c2snc(C(N)=O)c2N)C(C(=O)NC2CCCC2)c2ccco2)cc1 (centres undefined) ?
LASV entry inh: -27%[46.1 µM]; MARV entry inh: inconclusive; HCV inhibitor: -20%; FMDV antiviral: -5%; HCMV antiviral: -38

What do the screens show for `O=C(NCCc1csc(-c2cccnc2)n1)c1c(F)cccc1F`?
LASV entry inh: 4%; MARV entry inh: -3%[46.1 µM]; HCV inhibitor: 11µM*; FMDV antiviral: 12%; HCMV antiviral: inconclusive

Results for CC[C@H](CO)Oc1cc(NCc2ccc(Cl)c(Cl)c2)c2ncn(C(C)C)c2c1 ?
HCV inhibitor: 11µM*; FMDV antiviral: -29%; HCMV antiviral: 19

Results for O=C1OCC/C1=C\NCCCN/C=C1\CCOC1=O ?
FMDV antiviral: -15%; HCMV antiviral: 35

Results for Cc1ccc(C)c(OCCCC(=O)Nc2nccs2)c1 ?
LASV entry inh: -21%; MARV entry inh: -5%[46.1 µM]; HCV inhibitor: 13µM*; FMDV antiviral: -16%; HCMV antiviral: 10

What do the screens show for `CCc1cc(=O)oc2c3c(cc(OCC(=O)NCCC(=O)O)c12)OC(C)(C)CC3`?
LASV entry inh: 13%[46.1 µM]; MARV entry inh: 9%[46.1 µM]; HCV inhibitor: -2%; FMDV antiviral: -11%; HCMV antiviral: inconclusive

Results for c1ccc(NC2C(c3ccccc3)=Nc3ccccc3-n3nnnc32)cc1 (centres undefined) ?
HCMV antiviral: 3

How did O=C(CN(C(=O)CCC(=O)Nc1nccs1)c1cccc(F)c1)NCCc1ccccc1 do in these assays?
LASV entry inh: inconclusive; MARV entry inh: 5%[46.1 µM]; HCV inhibitor: inconclusive; FMDV antiviral: -4%; HCMV antiviral: -88*

How did Cc1ccc2c(CC(=O)N3CCN(c4cccc(Cl)c4)CC3)coc2c1C do in these assays?
LASV entry inh: 23%[46.1 µM]; MARV entry inh: -11%[46.1 µM]; FMDV antiviral: inconclusive; HCMV antiviral: 8

How did O=C(Nc1ccccc1)c1nnsc1S(=O)c1ccc(Cl)cc1 (centres undefined) do in these assays?
LASV entry inh: inconclusive; MARV entry inh: inconclusive; HCV inhibitor: 1%; FMDV antiviral: -16%; HCMV antiviral: -104*

How did COc1cccc(CO[C@H]2C=C[C@@H](c3ccccc3)O[C@H]2CO)c1 do in these assays?
MARV entry inh: -7%[14.2 µM]

What do the screens show for `Nc1cccc2c1C(=O)N(C(=O)c1ccco1)C2=O`?
LASV entry inh: 16%[46.1 µM]; MARV entry inh: 3%[46.1 µM]; HCV inhibitor: 8%; FMDV antiviral: -15%; HCMV antiviral: 0

What do the screens show for `CCOC(=O)C1=C(CS(=O)(=O)c2ccc(F)c(C)c2)NC(=O)NC1c1ccccc1OC` (centres undefined)?
LASV entry inh: -8%[46.1 µM]; MARV entry inh: -1%[46.1 µM]; FMDV antiviral: -13%; HCMV antiviral: -30

How did N#CC1=C(N)N2C(=C(C#N)C13CCN(Cc1ccccc1)CC3)Nc1ccccc12 do in these assays?
LASV entry inh: 5%; MARV entry inh: -21%; HCV inhibitor: -6%; FMDV antiviral: -2%; HCMV antiviral: -3

What do the screens show for `O=C(N/N=C/c1cc([N+](=O)[O-])ccc1O)c1c[nH]c2ccccc12`?
HCV inhibitor: -17%; FMDV antiviral: -17%; HCMV antiviral: 2

Results for Cc1cccc(Nc2nc(NCc3ccco3)c3ccccc3n2)c1 ?
LASV entry inh: 5.8µM*; MARV entry inh: inconclusive; HCV inhibitor: 6.3µM*; FMDV antiviral: 28µM*; HCMV antiviral: -95*

Screening results deposited in PubChem BioAssay by National Center for Advancing Translational Sciences (NCATS).
